Structures are written as SMILES. Several values for one entry are separate records, joined by “and”; a condition that tells them apart may be missing. Equal entries are not always repeated. Structures can show the parent of a compound that is named as a salt.

Common to all, as to experiment: cell viability relative to vehicle control; higher = less cytotoxic
Common to all, as to conditions: 10 µM

One assay concerns K562. An outline of the steps:
(§1)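 Four leukaemia lines, as CRISPR-edited mutant clones and isogenic wild-type clones, were tested against Selleck bioactive, kinase and epigenetic probe libraries after removal of identity-inconsistent compounds. Cells were exposed to a single 10 µM dose for 48 h, and CellTiter-Glo luminescence was then read. Viability was calculated relative to the on-plate vehicle control.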

For another assay, the system named is MARIMO. Put shortly:
as §1

The next assay concerns MOLM14. An outline of the steps: as §1
Another assay has as its system OCI-AML2. An outline of the steps: as §1

Take `C#Cc1cccc(Nc2ncnc3cc(OCCOC)c(OCCOC)cc23)c1` [Erlotinib(OSI-744)]: the cell viability (commonly a read-out of living cells in per cent, often relative to untreated cells) was 83.5% and 94.5% with K562 (SRSF2 genotype: SRSF2 P95H/wt); 84.8% with K562 (SRSF2 genotype: SRSF2 wt/wt); 75.9% in the assay with MARIMO (SRSF2 genotype: SRSF2 P95H/wt); 84.8% with MARIMO (SRSF2 genotype: SRSF2 wt/wt); 79% in the assay with MOLM14 (SRSF2 genotype: SRSF2 P95H/wt); 84.6% in the assay on MOLM14 (SRSF2 genotype: SRSF2 wt/wt). Moreover, the cell viability in the assay with OCI-AML2 (SRSF2 genotype: P95H/wt) came to 77.9%; in the assay with OCI-AML2 (SRSF2 genotype: wt/wt), 84.4%.
Take `COc1cc(O)c2c(=O)cc(-c3ccc(O)c(O)c3)oc2c1` [Hydroxygenkwanin]: the cell viability with K562 (SRSF2 genotype: SRSF2 P95H/wt) is 85.2% and 89.8%; in the assay with K562 (SRSF2 genotype: SRSF2 wt/wt), 88.9%; in the assay with MARIMO (SRSF2 genotype: SRSF2 P95H/wt), 45.7%; in the assay with MARIMO (SRSF2 genotype: SRSF2 wt/wt), 69.4%; with MOLM14 (SRSF2 genotype: SRSF2 P95H/wt) it was 57.5%; in the assay with MOLM14 (SRSF2 genotype: SRSF2 wt/wt), 58.8%. For the same molecule, the cell viability in the assay on OCI-AML2 (SRSF2 genotype: P95H/wt) amounted to 58.3%; in the assay on OCI-AML2 (SRSF2 genotype: wt/wt), 56.4%.
With `O=C(O)Cc1ccccc1Nc1c(Cl)cccc1Cl` [Diclofenac Diethylamine], the cell viability is 102% and 108% with K562 (SRSF2 genotype: SRSF2 P95H/wt); 95.4% in the assay with K562 (SRSF2 genotype: SRSF2 wt/wt); 105% in the assay on MARIMO (SRSF2 genotype: SRSF2 P95H/wt); 101% in the assay on MARIMO (SRSF2 genotype: SRSF2 wt/wt); 106% with MOLM14 (SRSF2 genotype: SRSF2 P95H/wt); 102% with MOLM14 (SRSF2 genotype: SRSF2 wt/wt). For the same molecule, the cell viability is 105% in the assay with OCI-AML2 (SRSF2 genotype: P95H/wt) and 103% in the assay on OCI-AML2 (SRSF2 genotype: wt/wt).
Regarding `NC12CC3CC(CC(C3)C1)C2` [Amantadine hydrochloride (Symmetrel)], the cell viability with K562 (SRSF2 genotype: SRSF2 P95H/wt) was 99.7% and 116%; in the assay on K562 (SRSF2 genotype: SRSF2 wt/wt), 107%; in the assay on MARIMO (SRSF2 genotype: SRSF2 P95H/wt) it was 107%; in the assay on MARIMO (SRSF2 genotype: SRSF2 wt/wt), 103%; in the assay on MOLM14 (SRSF2 genotype: SRSF2 P95H/wt) it was 106%; with MOLM14 (SRSF2 genotype: SRSF2 wt/wt), 112%. In addition, the cell viability in the assay with OCI-AML2 (SRSF2 genotype: P95H/wt) was found to be 111%; in the assay on OCI-AML2 (SRSF2 genotype: wt/wt) it was 100%.
For `OC[C@@H](O)[C@@H](O)[C@H](O)[C@@H](O)CO` [Sorbitol (Glucitol)], the cell viability in the assay with K562 (SRSF2 genotype: SRSF2 P95H/wt) is 101% and 105%; in the assay on K562 (SRSF2 genotype: SRSF2 wt/wt) it was 102%; in the assay with MARIMO (SRSF2 genotype: SRSF2 P95H/wt) it was 103%; in the assay on MARIMO (SRSF2 genotype: SRSF2 wt/wt), 102%; with MOLM14 (SRSF2 genotype: SRSF2 P95H/wt), 97.3%; with MOLM14 (SRSF2 genotype: SRSF2 wt/wt), 104%. Moreover, the values for the cell viability in the assay with OCI-AML2 (SRSF2 genotype: P95H/wt) and with OCI-AML2 (SRSF2 genotype: wt/wt) were 101% and 100%, respectively.
Regarding `C[C@H]1CNCCCN1S(=O)(=O)c1cccc2cncc(F)c12` [Ripasudil (K-115)], the cell viability was 104% and 103% in the assay with K562 (SRSF2 genotype: SRSF2 P95H/wt); 108% in the assay on K562 (SRSF2 genotype: SRSF2 wt/wt); 101% with MARIMO (SRSF2 genotype: SRSF2 P95H/wt); 106% with MARIMO (SRSF2 genotype: SRSF2 wt/wt); 74.7% in the assay with MOLM14 (SRSF2 genotype: SRSF2 P95H/wt); 101% in the assay on MOLM14 (SRSF2 genotype: SRSF2 wt/wt). Also, the values for the cell viability with OCI-AML2 (SRSF2 genotype: P95H/wt) and in the assay on OCI-AML2 (SRSF2 genotype: wt/wt) were 76.7% and 82.9%, respectively.
Turning to `COc1ccc(CCO[C@@H]2O[C@H](CO[C@@H]3OC[C@H](O)[C@H](O)[C@H]3O)[C@@H](OC(=O)/C=C/c3ccc(O)c(OC)c3)[C@H](O[C@@H]3O[C@@H](C)[C@@H](O)[C@@H](O)[C@H]3O)[C@H]2O)cc1O` [Angoroside C], the cell viability with K562 (SRSF2 genotype: SRSF2 P95H/wt) was 107% and 103%; in the assay on K562 (SRSF2 genotype: SRSF2 wt/wt), 111%; in the assay with MARIMO (SRSF2 genotype: SRSF2 P95H/wt), 101%; in the assay on MARIMO (SRSF2 genotype: SRSF2 wt/wt), 96.2%; in the assay on MOLM14 (SRSF2 genotype: SRSF2 P95H/wt), 113%; with MOLM14 (SRSF2 genotype: SRSF2 wt/wt) it was 106%. The cell viability was 105% in the assay on OCI-AML2 (SRSF2 genotype: P95H/wt) and 95.5% with OCI-AML2 (SRSF2 genotype: wt/wt).
Take `CC(C)n1cnc2c(NCCc3ccc(O)cc3)nc(-c3csc4ccccc34)nc21` [StemRegenin 1]: the cell viability in the assay with K562 (SRSF2 genotype: SRSF2 P95H/wt) was 50.9% and 50.1%; in the assay with K562 (SRSF2 genotype: SRSF2 wt/wt) it was 56%; in the assay on MARIMO (SRSF2 genotype: SRSF2 P95H/wt), 84.6%; in the assay with MARIMO (SRSF2 genotype: SRSF2 wt/wt), 92.4%; in the assay on MOLM14 (SRSF2 genotype: SRSF2 P95H/wt), 64.5%; with MOLM14 (SRSF2 genotype: SRSF2 wt/wt) it was 89.6%. In addition, the cell viability is 86.8% in the assay with OCI-AML2 (SRSF2 genotype: P95H/wt) and 83.5% with OCI-AML2 (SRSF2 genotype: wt/wt).
For `CCn1c2ccccc2c2cc(Nc3ccnc(NCCCN4CCOCC4)n3)ccc21`, the cell viability in the assay on K562 (SRSF2 genotype: SRSF2 P95H/wt) was 4.34% and 6.16%; in the assay with K562 (SRSF2 genotype: SRSF2 wt/wt), 6.8%; with MARIMO (SRSF2 genotype: SRSF2 P95H/wt), 19.1%; in the assay with MARIMO (SRSF2 genotype: SRSF2 wt/wt) it was 24.9%; in the assay with MOLM14 (SRSF2 genotype: SRSF2 P95H/wt) it was 2.38%; in the assay on MOLM14 (SRSF2 genotype: SRSF2 wt/wt), 0.71%. Also, the cell viability is 0.41% in the assay on OCI-AML2 (SRSF2 genotype: P95H/wt) and 1.05% in the assay with OCI-AML2 (SRSF2 genotype: wt/wt).
Take `CCCCC(=O)O[C@H]1CC[C@H]2[C@@H]3CCc4cc(O)ccc4[C@H]3CC[C@]12C` [Estradiol valerate]: the cell viability with K562 (SRSF2 genotype: SRSF2 P95H/wt) was 84.7% and 95.4%; in the assay with K562 (SRSF2 genotype: SRSF2 wt/wt), 94.2%; in the assay on MARIMO (SRSF2 genotype: SRSF2 P95H/wt), 84.7%; with MARIMO (SRSF2 genotype: SRSF2 wt/wt), 69.3%; in the assay on MOLM14 (SRSF2 genotype: SRSF2 P95H/wt), 69.9%; in the assay with MOLM14 (SRSF2 genotype: SRSF2 wt/wt), 69.2%. The cell viability amounted to 45% with OCI-AML2 (SRSF2 genotype: P95H/wt) and 30.4% in the assay with OCI-AML2 (SRSF2 genotype: wt/wt).

Values taken from the supplement of paper PMC10981050.
